Screening results as filed in PubChem BioAssay.
rCAG RNA binder: binders of r(CAG) RNA repeats, primary screen, biochemical, fluorescence. r(CAG) RNA repeat, TO-PRO-1 dye displacement fluorescence. inhibition, % at 3 µM. AID 651821, 2012. actives 1.3% (n = 370,000);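 active means inhibition above the plate cutoff, the mean of all test compounds on that plate plus 3 SD, cut at about 35% in these data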;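 further: higher means more dye released from RNA so lower well fluorescence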
MsrA act: bovine MsrA enzyme activators, primary screen, biochemical, absorbance, HTS | Methionine sulfoxide reductase A (Bos taurus) | purified bovine MsrA, absorbance read-out | activation, % at 10.6 µM | actives 0.3% (n = 360,000); in the data active means activation above about 7.5%
MsrA inh: bovine MsrA enzyme inhibitors, primary screen, biochemical, absorbance, HTS; Methionine sulfoxide reductase A (Bos taurus); purified bovine MsrA, absorbance read-out; inhibition, % at 15.5 µM; actives 0.75% (n = 360,000); AID 651718, 2012
NadD block: inhibitors of S. aureus NadD, primary screen, biochemical, colorimetric, uHTS; AID 602399, 2012; Nicotinate-nucleotide adenylyltransferase NadD (Staphylococcus aureus N315); actives 0.78% (n = 360,000); inhibition, % at 20 µM; purified NadD enzyme, colorimetric absorbance read-out; in the data active means inhibition above about 26%
Pemphigus Ab inh: inhibitors of pemphigus antibody binding to DSG3, primary screen, biochemical, bead-based, flow cytometry, scFv-GFP | AID 588358, 2011 | DSG3-coupled beads, scFv-anti-DSG3-GFP binding; stronger effect = lower value | Desmoglein-3 (Homo sapiens), P32926 | actives 0.48% (n = 310,000) | binding (percent of control), % at 10 µM;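 active means binding more than 3 SD below its plate's average and above zero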;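 further: hits lower antibody fragment binding to DSG3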
Target sequence (P32926 whole entry, looked up, the tested form may be a part): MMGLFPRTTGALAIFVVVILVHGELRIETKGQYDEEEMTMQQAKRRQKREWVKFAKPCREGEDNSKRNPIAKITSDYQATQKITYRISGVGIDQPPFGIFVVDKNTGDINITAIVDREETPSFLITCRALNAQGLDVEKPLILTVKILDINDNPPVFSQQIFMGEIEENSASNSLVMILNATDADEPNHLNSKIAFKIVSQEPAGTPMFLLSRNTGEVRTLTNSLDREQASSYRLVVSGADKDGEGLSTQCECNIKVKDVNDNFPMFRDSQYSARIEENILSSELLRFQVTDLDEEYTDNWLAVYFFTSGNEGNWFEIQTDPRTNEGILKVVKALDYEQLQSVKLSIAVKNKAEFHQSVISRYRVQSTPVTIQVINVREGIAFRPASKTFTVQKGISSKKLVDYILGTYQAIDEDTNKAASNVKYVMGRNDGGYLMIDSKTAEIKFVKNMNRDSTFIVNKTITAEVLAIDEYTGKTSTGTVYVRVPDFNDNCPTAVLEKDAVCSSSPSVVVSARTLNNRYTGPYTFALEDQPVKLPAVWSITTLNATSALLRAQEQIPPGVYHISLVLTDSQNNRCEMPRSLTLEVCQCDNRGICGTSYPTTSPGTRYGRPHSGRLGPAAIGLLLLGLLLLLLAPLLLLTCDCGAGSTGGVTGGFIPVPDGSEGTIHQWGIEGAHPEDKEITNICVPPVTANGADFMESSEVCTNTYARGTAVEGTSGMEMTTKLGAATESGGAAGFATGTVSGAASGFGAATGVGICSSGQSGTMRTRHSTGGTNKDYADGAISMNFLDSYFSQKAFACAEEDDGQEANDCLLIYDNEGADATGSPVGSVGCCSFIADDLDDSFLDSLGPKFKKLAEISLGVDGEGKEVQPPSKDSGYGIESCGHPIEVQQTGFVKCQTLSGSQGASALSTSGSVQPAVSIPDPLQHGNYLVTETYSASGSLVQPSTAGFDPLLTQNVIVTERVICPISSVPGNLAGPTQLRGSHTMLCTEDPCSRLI
DAGLB inh: DAGLB lipase inhibitors, primary screen, biochemical, fluorescence, HTS | inhibition, % at 5.17 µM | actives 0.059% (n = 340,000) | Diacylglycerol lipase-beta (Homo sapiens), Q8NCG7 | AID 504411, 2011 | HEK293T DAGLB membrane lysate, EnzChek fluorogenic substrate; in the data active means inhibition above about 34%
MsrA conf: bovine MsrA inhibitors, retest, confirmation, biochemical, absorbance, HTS | inhibition, % at 15.5 µM | purified bovine MsrA, absorbance read-out | shares compounds with MsrA inh | actives 41% (n = 2,300);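 further: coupled to thioredoxin reductase with NADPH and selenocystamine and DMSO as substrate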
Large screens that a line does not name were inactive (follow-up assays come after a bar, where shown). Shown are actives, neighbours in structure and some others; about 3.2% of the full set was active somewhere. Unless noted, no stated cut-off is given here; in the data, active means inhibition above about 4.5%; inactive means the rest.

Cc1cc[n+](-c2[nH]c(=O)sc2/C=N/N=C(\[O-])c2ccccc2)cc1C	MsrA inh 4.7 | MsrA conf inactive
COc1ccc(/C=C/C(=O)C2(O)CCCCC2)cc1	MsrA inh 5.2 (no result: Pemphigus Ab inh) | MsrA conf inactive
O=C(NC1=C(NC2CCS(=O)(=O)C2)C(=O)c2ccccc2C1=O)c1ccccc1 (stereo unspecified)	MsrA inh 5.0 | MsrA conf inactive
CC(=O)c1sc(NC(=O)c2cc(=O)c3ccccc3o2)nc1C	none
Cc1nc(/C=[N+](\[O-])C(C)(C)/C=N/O)n(O)c1C	MsrA inh 6.7 (no result: Pemphigus Ab inh) | MsrA conf 4.6
Cc1c(N2C(=O)c3ccccc3C2=O)c(=O)n(-c2ccccc2)n1C	none
C/C(=C\c1ccc2c(c1)OCO2)C(=O)c1c(C)cc(C)[nH]c1=O	MsrA inh 5.5 | MsrA conf inactive
C[C@@H]1CCN(C2CC2)S(=O)(=O)c2c(cccc2N2CCC[C@H]2CO)O1	none (no result: MsrA act, MsrA inh, NadD block, Pemphigus Ab inh, DAGLB inh)
Cc1cc(-c2ccc(/C=N/n3cnnc3)o2)ccc1Cl	MsrA inh 4.8 | MsrA conf inactive
O=C(O)c1cccc(Cn2c(Cl)c(/C=N/NC(=O)c3cc4ccccc4cc3O)sc2=O)c1	rCAG RNA binder 77.2, MsrA inh 4.9 | MsrA conf 5.6
O=C(Nc1ccc(F)cc1)OCc1cn(Cc2cccc(Cl)c2)nn1	none (no result: MsrA act, MsrA inh, NadD block, Pemphigus Ab inh, DAGLB inh)
COc1ccc(C2/C(=C(/O)c3cnn(-c4ccccc4)c3C)C(=O)C(=O)N2CCN(C)C)cc1OC (stereo unspecified)	MsrA inh 9.3 | MsrA conf inactive
COc1ccc(-c2nnn3c2Cn2c4ccccc4c(=O)n2[C@@H](C)C3)cc1	none (no result: MsrA act, MsrA inh, NadD block, Pemphigus Ab inh, DAGLB inh)
C[C@H]1c2cccc(O)c2C(O)=C2C(=O)C3(O)C(O)=C(C(N)=O)C(=O)[C@@H](N(C)C)[C@@H]3[C@@H](O)[C@@H]21 (stereo partly specified)	MsrA inh 4.9 | MsrA conf inactive
CCCCCC(=O)N1C[C@H](n2cc(C3CC3)nn2)[C@@H](O)C[C@@H]1c1ccccc1	none (no result: Pemphigus Ab inh)
NC1=NC(=O)/C(=C/c2ccsc2)S1	MsrA inh 5.7 | MsrA conf inactive
CN=c1sc2c(n1C)C(=O)c1ccccc1C2=O	MsrA inh 9.7 (no result: Pemphigus Ab inh) | MsrA conf 7.0
COc1cc(/C=N\NC(=O)c2sc(N)nc2C)cc(OC)c1OC	MsrA inh 7.0 | MsrA conf 5.2
O=c1[nH]ncc(N/N=C/c2ccccc2)c1Cl	MsrA inh 7.2 | MsrA conf 6.8
COC(=O)C[C@@H]1CC[C@H]2[C@@H](COc3ccc(NC(=O)NC(C)C)cc3C(=O)N2C)O1	none (no result: MsrA act, MsrA inh, NadD block, Pemphigus Ab inh, DAGLB inh)
COc1cc2c(cc1OC)C(Cc1ccccc1[N+](=O)[O-])=NCC2	none
COc1ccccc1CNC(=O)c1ccc(NS(=O)(=O)c2cccs2)cc1	none
Cn1cc(C(=O)Nc2ccc(F)c(Cl)c2)cn1	none (no result: Pemphigus Ab inh)
Cc1ccc[n+](-c2[nH]c(=O)sc2/C=N/NC(=O)c2ccccc2[O-])c1	MsrA inh 4.9 (no result: Pemphigus Ab inh) | MsrA conf inactive
O=C(O)Cc1sc(-c2ccccc2Cl)nc1-c1ccccc1	none
Cc1nn(CCC(N)=S)c2nc(-c3cccs3)cc(C(F)(F)F)c12	MsrA inh 4.8 | MsrA conf inactive
OC(c1ccc(Cl)c(F)c1)c1ncc(-c2cccc(F)c2)[nH]1 (stereo unspecified)	none (no result: Pemphigus Ab inh, DAGLB inh)
CNc1oc(/C=C/c2ccccc2)nc1C#N	MsrA inh 4.8 (no result: Pemphigus Ab inh) | MsrA conf 4.6
N#C/C(=C(/O)CSc1ccccc1C(=O)O)c1nc2ccccc2s1	MsrA inh 7.1 | MsrA conf 7.1
COc1cc(N2CCC(O)CC2)ccc1Nc1nnc(Cl)c(Nc2ccccc2S(C)(=O)=O)n1	none (no result: rCAG RNA binder, MsrA inh)
CC(=O)Nc1ccc(/C=N/NC(=O)c2cccc(S(=O)(=O)N3CCOCC3)c2)cc1	MsrA inh 6.2 (no result: Pemphigus Ab inh) | MsrA conf inactive
O=C(NCC1CCCCC1)c1cccc([N+](=O)[O-])c1	none
Cc1ccc(N=Nc2c(N)nn(-c3ccccc3)c2N)cc1	MsrA inh 5.0 | MsrA conf inactive
COc1ccc2[nH]c(C(=O)N/N=C/c3ccc(O)cc3O)cc2c1	MsrA inh 6.3 | MsrA conf inactive
CCCCC(=O)Nc1nc(C)c(C(C)=O)s1	none
Cc1ccc(Cn2ncc(Cl)c(Cl)c2=O)cc1	none
C=CC[C@@H]1NN2C(=O)[C@@H](CCCC)[C@@H]3c4ccccc4C=NN3[C@@H]2c2ccccc21	none (no result: MsrA act, MsrA inh, NadD block, Pemphigus Ab inh, DAGLB inh)
Cc1cccc(CN2CCN(C3CN(Cc4ccc(F)cc4)S(=O)(=O)C3)CC2)c1 (stereo unspecified)	none (no result: Pemphigus Ab inh, DAGLB inh)
O=C(OCc1cn(Cc2cc(F)ccc2F)nn1)N1CCOCC1	none (no result: MsrA act, MsrA inh, NadD block, Pemphigus Ab inh, DAGLB inh)
CC(C)Cn1cc(C(=O)NCCCN2CCCC2=O)c2c3ccccc3n(C)c2c1=O	MsrA inh 4.9 | MsrA conf inactive
O=C(Nc1ccccc1-c1ccccc1)c1ccccc1	none
COCCNC(=O)C[C@H]1CC[C@H]2[C@@H](COc3ccc(NS(=O)(=O)c4ccc(Cl)cc4)cc3C(=O)N2C)O1	none (no result: MsrA act, MsrA inh, NadD block, Pemphigus Ab inh, DAGLB inh)
C=CCn1c(SCC(=O)Nc2cc(OC)c(NC(=O)c3ccco3)cc2OC)nnc1-c1ccncc1	MsrA inh 4.7 | MsrA conf inactive
Cc1ccccc1-n1c(SCc2cccc(F)c2)nc2[nH]ncc2c1=O	MsrA inh 7.2 | MsrA conf 8.0
Cc1noc(C)c1C(C)C1=CCCCC1 (stereo unspecified)	none (no result: MsrA act, MsrA inh, NadD block, Pemphigus Ab inh, DAGLB inh)
CCCc1cc(=O)oc2c3c(cc(OCC(=O)N4CCC(C(=O)O)CC4)c12)OC(C)(C)CC3	MsrA inh 5.0 (no result: Pemphigus Ab inh, DAGLB inh) | MsrA conf inactive
CN1CCN(c2nc(C#N)cc(-c3ccccc3)n2)CC1	MsrA inh 5.0 | MsrA conf inactive
N#Cc1c(-c2ccc(Cl)cc2)c(C#N)c(=O)n(N)c1N	MsrA inh 4.9 | MsrA conf inactive
COc1ccc(S(=O)(=O)N2CCCCCC2)cc1NC(=O)c1ccccc1F	none (no result: Pemphigus Ab inh)
COc1cc(/C=C/C(=O)OCC(=O)c2ccc[nH]2)cc(OC)c1OC	none
O=C(COC(=O)COc1ccccc1)NCCC1=CCCCC1	none
Cc1cc[n+](-c2[nH]c(=O)sc2/C=N/N=C(\[O-])c2ccccc2)cc1	MsrA inh 5.0 (no result: DAGLB inh) | MsrA conf inactive
CN(C)S(=O)(=O)c1ccc2[nH]cc(/C=C/c3nc4ccccc4c(=O)n3-c3ccccc3)c2c1	none
COc1ccccc1C(=O)NCCC(=O)NCCOc1ccc(C)cc1	none
O=C(NCc1ccco1)/C(=C\C=C\c1ccccc1)NC(=O)c1ccco1	none
COc1ccc(Cl)cc1NC(=O)CN(C)S(=O)(=O)c1cccs1	none
Cc1ccc(-c2ccc(C(=O)Nc3ccccc3)o2)c2ccccc12	none
